# Source: PubChem BioAssay (The Scripps Research Institute Molecular Screening Center)
# Most compounds without a hit are left out; they make up all but 3.5% or so of the library.
# FBW7 activator: human FBW7 E3 ligase activation, primary screen. Q969H0. AlphaScreen FBW7–phospho-cyclin E peptide binding, activator screen. normalized activity (activation), % at 26.1 µM. 650,000 compounds, 0.13% hits. AID 1259310; in the data active = normalized activity above about 1.9%;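 also: purified mutant Fbw7 with reduced substrate affinity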
# TEAD-YAP block: TEAD-YAP interaction inhibition; HEK-TIYL cells, TEAD-Gal4/YAP UAS-luciferase luminescence; inhibition, % at 9.12 µM; 640,000 compounds, 1.4% hits; in the data active = inhibition above about 32%;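 also: 0% = median of test compound wells and 100% = reference inhibitor wells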
# GPR151 activ: activates the human receptor GPR151; activation, % at 11.2 µM; 650,000 compounds, 1% hits; AID 1508602; Q8TDV0; PathHunter beta-arrestin GPR151 cells, luminescence; in the data active = activation above about 4.9%;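 also: 0% = median of compound wells and 100% = cells with positive control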
# MITF primary: inhibitors of human MITF; O75030; AlphaScreen MITF homodimerization, bead proximity signal; inhibition, % at 2.6 µM; 650,000 compounds, 0.91% hits; in the data active = inhibition above about 50%;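 also: 0% = vehicle wells with protein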
# Target sequence (O75030 whole entry, looked up): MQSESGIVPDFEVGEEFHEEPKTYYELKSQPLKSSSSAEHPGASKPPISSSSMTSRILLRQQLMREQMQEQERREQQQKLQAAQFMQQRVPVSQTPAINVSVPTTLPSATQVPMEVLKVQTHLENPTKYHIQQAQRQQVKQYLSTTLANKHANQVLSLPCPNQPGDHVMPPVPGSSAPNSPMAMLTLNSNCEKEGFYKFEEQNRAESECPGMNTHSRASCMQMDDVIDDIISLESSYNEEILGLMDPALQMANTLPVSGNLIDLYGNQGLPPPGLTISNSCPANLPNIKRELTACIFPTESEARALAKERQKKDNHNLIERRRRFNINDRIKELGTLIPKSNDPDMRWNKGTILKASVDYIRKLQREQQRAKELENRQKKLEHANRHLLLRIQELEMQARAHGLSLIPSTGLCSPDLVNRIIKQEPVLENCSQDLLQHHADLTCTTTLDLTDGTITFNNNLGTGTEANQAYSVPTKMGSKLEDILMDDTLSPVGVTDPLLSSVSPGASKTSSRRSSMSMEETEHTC
# * hit, by the source's call.
SMILES,FBW7 activator,TEAD-YAP block,GPR151 activ,MITF primary
COCCNC(=O)c1ccccc1NC(=O)C(C)N(c1ccc(C)cc1)S(C)(=O)=O (stereo unspecified),0,2,2,-8
Cc1ccc2nc(N3CCc4ccccc4C3)c3nncn3c2c1,0,-26,0,9
O=C(CC(Sc1cccs1)c1cccc([N+](=O)[O-])c1)C1CCCCC1 (stereo unspecified),0,-6,-1,0
COc1ccc2ccccc2c1CN1CCN(C)C(CCO)C1 (stereo unspecified),0,-1,1,-1
CCOC(=O)c1[nH]c(C)c(C(=O)Nc2cc(Cl)ccc2C)c1C,0,47*,0,-10
Cc1ccc(N2C(=O)C(Cl)=C(Nc3cc(Cl)ccc3O)C2=O)cc1,0,41*,-2,13
O=C(Nc1ccc(Cl)cc1)Nc1ccc(S(=O)(=O)Nc2ncccn2)cc1,2.5*,-2,-1,-23
COc1ccc(CCn2c(=S)[nH]c3cc(C(=O)N4CCOCC4)ccc3c2=O)cc1OC,0,9,4,-20
COC(=O)c1cc2sccc2n1CC(=O)c1ccccc1,0,6,3,13
Cc1ccc(NC(=O)N2CCOCC2)cc1,0,-3,-1,-11
O=C1OCC2=C1C(c1ccccc1Br)c1cc3c(cc1N2)OCO3 (stereo unspecified),0,40*,0,7
O=S(=O)(NCC1(c2ccc(F)cc2)CC1)c1cccnc1,0,3,-2,11
COCCn1c(=O)c2c(nc3n(C)c(C)c(C)n23)n(C)c1=O,0,21,2,2
Nc1cc(Cl)ccc1N1CCCCC1,0,-14,-1,-9
O=C(Nc1cccnc1)c1ccc(Cl)c(Cl)c1,0,-17,0,7
COc1cccc(NC(=O)Cc2noc3ccc(C)cc23)c1,0,-6,-1,6
CN1CCN(c2ccc(-c3nc4ccc(C(=O)NCCO)cc4s3)cc2)CC1,0,67*,-1,-7
Oc1ccc(CCNc2nc(Nc3cnccn3)nc3c2ncn3C2CCCCC2)cc1,0,40*,0,-7
Cc1cnc(C(=O)N2CCC(n3c(C4CC4)nc4sc(C)c(C)c4c3=O)CC2)cn1,0,-6,2,14
Cc1cc(C)n(C(=O)COc2ccc3ccccc3c2)n1,0,2,0,-5
CC(C)n1cnc2c(NCc3nc4ccccc4[nH]3)nc(Nc3nccc4ccccc34)nc21,1,43*,0,4
CC1CCN(C(=O)Cn2c(=O)n(C(C)C)c3ncccc32)CC1,0,-8,-1,8
Fc1ccc(CNc2nc3ccc(Cl)cc3n3cnnc23)cc1,1,-2,0,3
N#CCCn1ncc2c1/C(=C/c1ccccc1)CC2,0,3,3,14
O=C1N/C(=C/c2ccc(O)c(Br)c2)C(=O)N1Cc1ccccc1F,0,-6,0,-9
SMILES,FBW7 activator,TEAD-YAP block,GPR151 activ,MITF primary
O=c1c2c(-c3ccccc3)csc2ncn1Cc1ccccc1,0,10,-1,1
CS/C(=C\[N+](=O)[O-])Nc1ccc(C(C)(C)C)cc1,0,55*,-1,-14
CC1(Cc2cccc(C#N)c2)C(=O)Nc2ccc(F)cc21 (stereo unspecified),0,2,5,-4
CCCNc1ccc2ncc(-c3cc4ccccc4s3)n2n1,0,-11,3,-13
CCOc1ccc(C2=C/C(=C\c3cccs3)C(=O)O2)cc1,0,-18,0,-1
COc1cc(Nc2cc(C)nc(Nc3cc(OC)c(OC)c(OC)c3)n2)cc(OC)c1OC,0,24,0,-4
C#CCN(C)C(=O)c1c(C)nc2sccn12,1.9*,10,0,19
Cc1ccc(C2Nn3c(C)nnc3SC2C(=O)Nc2cccc(C(F)(F)F)c2)cc1 (stereo unspecified),0,3,0,6
c1cc(-c2ccnc(Nc3ccc(-n4cnc(-c5ccncc5)n4)cc3)n2)cc(N2CCOCC2)c1,0,20,-1,-13
COc1ccccc1N1C(=O)NC2CC1(C)Oc1ccc(Br)cc12 (stereo unspecified),0,4,0,2
NC(=O)c1c(Cl)nsc1Cl,0,65*,-2,8
CCN(CC)c1ccc2c(c1)OC(N)=C(C#N)C2c1ccccc1 (stereo unspecified),3.4*,17,1,2
Cc1cncc2cccc(NC3CCCN(C(=O)[C@H](C)O)C3)c12 (stereo partly specified),-1,62*,0,4
Cc1ccc(Cc2cnc(NC(=O)CCc3ccc(C)o3)s2)cc1,0,67*,1,0
OC1CCN(c2cc(F)cc(-c3ccnc(Nc4ccc(-n5cnc(-c6ccccn6)n5)cc4)n3)c2)CC1,0,85*,1,3
Cc1ccc(-c2nc3cc(N)ccc3o2)cc1,0,54*,-8,-3
COc1cccc(N2C(=O)CC(NNC(=O)c3cccnc3)C2=O)c1 (stereo unspecified),1,-2,3,-2
COc1ccccc1N1CCN(C(=O)CN2CC=C[C@@H]2C(=O)NCCc2ccccc2)CC1,0,42*,0,-22
O=C1/C(=C/c2cccnc2)CCC/C1=C\c1cccnc1,0,87*,0,-17
O=c1c(CN2CCN(Cc3ccccc3)CC2)coc2ccccc12,0,67*,-2,43
Nc1c(C(=O)NCc2ccccc2)nnn1Cc1cccc(C(F)(F)F)c1,0,48*,0,-11
FC(F)(F)c1ccccc1NC(=S)N/N=C1\CC2CC=CC12 (stereo unspecified),0,47*,-1,19
CCCOc1ccc(C(=O)Nc2ccc(Br)cn2)cc1,0,-66,-3,5
Cn1cc(S(=O)(=O)N2CCc3ccccc32)cc1C(=O)NC(C)(C)C,0,37*,1,-11
O=C(CSc1n[nH]c(-c2ccncc2)n1)c1ccc(O)c(O)c1,0,-4,5,99*
SMILES,FBW7 activator,TEAD-YAP block,GPR151 activ,MITF primary
COc1ccc(/C=C2/SC(=Nc3ccccc3)NC2=O)cc1OC,0,1,1,7
Oc1ccc(C2=Nn3c(nnc3-c3cccc(F)c3)SC2)cc1O,0,61*,-1,2
O=c1[nH]c(-c2ccccc2Cl)nc2ccccc12,0,0,1,13
O=C1[C@@H]2C[C@H](NCc3cccc(F)c3)CN2C(=O)[C@@H]2CCCN12,0,-4,0,-11
CCS(=O)(=O)c1ncc(Cl)c(C(=O)Nc2cccc(Cl)c2C)n1,0,57*,1,12
N#C/C(=C(/O)COc1ncnc2ccccc12)c1nc2ccccc2[nH]1,0,8,1,12
Cc1cc(OC(C)C(=O)N(Cc2ccco2)C2CCS(=O)(=O)C2)ccc1Cl (stereo unspecified),0,8,-1,7
Cc1noc(C)c1COc1cc2ccccc2cc1C(=O)O,0,3,0,-5
